Results on seven compounds are retold here after PubChem BioAssay (Tox21).

The structures appear in SMILES notation. “And” between values parts separate entries of the source, which are not always exact repeats. Equal entries are not always repeated. Records with an inconclusive call do not appear. Some structures have more than one record in an assay (separate samples or runs), and their calls can disagree. The source made the active and inactive calls. Unless noted, calls come from the whole dose curve.

Experiment [1] in a line: Nuclear factor erythroid 2-related factor 2/antioxidant responsive element (Nrf2/ARE) small molecule agonists: qHTS cell viability counter screen in human keratinocytes (AID 1919968; active = well fitted curve in the direction sought with a large enough effect in the repeat runs; an effect the other way counts as inactive or inconclusive; note: nearly all actives have a fitted effect of over 55% in size; note: potency is the fitted concentration of half-maximal effect). In outline: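 Stably transfected HaCaT (KeratinoSens), 1,500/well. Test agents in DMSO were applied for 23 h, 37 C/5% CO2. CellTiter-Fluor was incubated 1 h before the fluorescence read.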
A general note: qHTS replaces the single test concentration by a dilution series.

A short description of experiment [2]: Nuclear factor erythroid 2-related factor 2/antioxidant responsive element (Nrf2/ARE) small molecule agonists: luciferase reporter gene qHTS assay in human keratinocytes (AID 1919969). Note: nearly all actives have a fitted effect of over 35% in size.
Experiment [3] concerns the target Gonadotropin-releasing hormone receptor (Homo sapiens) (UniProt P30968). Put plainly: Human gonadotropin-releasing hormone receptor (GnRHR) small molecule agonists, calcium flux assay in GnRHR-HEK293 cells (AID 1920063). Note: nearly all actives have a fitted effect of over 35% in size. The method in brief: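 Stable human GnRHR HEK293 line. 18 h plating, then calcium dye for 1 h at 37 C. Agonist-mode compound addition from DMSO stocks; fluorescence monitored 3 min.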
(Calcium assays in cells follow changes in intracellular calcium, usually with a dye or a luminescent sensor.)

In experiment [4] the target is KiSS-1 receptor (Homo sapiens) (UniProt Q969F8). Briefly: Human kisspeptin (KISS1R) small molecule agonists, calcium flux assay in KISS1R-HEK293 cells (AID 1920064; active = well fitted curve in the direction sought with a large enough effect in the repeat runs; an effect the other way counts as inactive or inconclusive). In outline:
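After overnight (18 h) culture at 37 C/5% CO2, human KISS1R-HEK293 cells received calcium dye for 1 h, then test compound; emission at 540 nm (excitation 480 nm) was tracked for 3 min.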

The nature of experiment [5]: G protein-coupled receptor (GPCR) small molecule agonists, calcium flux assay: HEK293 wild type cell line counter screen (AID 1920065). The method in brief:
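Following 18 h incubation at 37 C/5% CO2, plates got calcium dye for 1 h; compounds, ATP or DMSO were then pinned in and fluorescence followed kinetically (480/540 nm).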

A short description of experiment [6]: p53 small molecule agonists, cell-based qHTS assay with human liver microsomes: qHTS cell viability counter screen (AID 1963579). Note: nearly all actives have a fitted effect of over 45% in size. The method in brief: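 Metabolic activation used human liver microsomes and NADPH, both 0.5 mg/mL final, over 16 hours at 37 C on p53RE-bla cells (4,000/well). Cytotoxicity measured by CellTiter-Glo luminescence, 30 min at room temperature.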

The nature of experiment [7]: p53 small molecule agonists, cell-based qHTS assay with rat liver microsomes: qHTS cell viability counter screen (AID 1963580). Note: nearly all actives have a fitted effect of over 45% in size. In outline:
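After the beta-lactamase ratio was read, CellTiter-Glo was added to the same wells and luminescence measured at 30 min; cells had been treated 16 h at 37 C with compounds, rat liver microsomes and NADPH (0.5 mg/mL final each).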

Experiment [8] in a line: p53 small molecule agonists, cell-based qHTS assay: qHTS cell viability counter screen (AID 1963581). Note: nearly all actives have a fitted effect of over 45% in size. In outline:
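qHTS counter screen: 16 h compound exposure at 37 C of p53RE-bla HCT-116 cells (4,000 per well, seeded 5 h prior), cell viability by ATP luminescence.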

Experiment [9] in a line: p53 small molecule agonists, cell-based qHTS assay (AID 1963582; active = well fitted activation curve with a large enough effect in the signal ratio in the repeat runs, not every such curve was filed as active; the % refers to the signal ratio). The method in brief:
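Measured: fluorescence from cleaved LiveBLAzer substrate. System: p53RE-bla cells, 16 h compound treatment at 37 C, 2 h substrate step at room temperature.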

Experiment [10] has as its target Beta-2 adrenergic receptor (Homo sapiens) (UniProt P07550). Briefly: Adrenergic beta2 receptor (ADRB2) small molecule antagonists, cell-based qHTS assay (AID 1963592). Note: nearly all actives have a fitted effect of over 50% in size. Note: potency is the fitted concentration of half-maximal effect. In outline:
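Assay format: CHO-ADRB2 cells, 18-20hr seeding at 37C/5% CO2, then compound plus 1nM isoproterenol agonist mix for 0.5hr RT. Homogeneous time-resolved fluorescence cAMP detection after 1hr, expressed as 665/615 nm ratio.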

For experiment [11], the target named is D(2) dopamine receptor (Homo sapiens) (UniProt P14416). Briefly: Dopamine D2 receptor (DRD2) small molecule agonists, cell-based qHTS assay (AID 1963594). Note: nearly all actives have a fitted effect of over 35% in size. In outline: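 HEK293 cells stably expressing human DRD2, pre-treated with PDE inhibitor Ro20-1724 (0.1 mM final) and compound 10 min at room temperature, then stimulated with NKH477 (200nM […]) for 30 min. cAMP read by HTRF (665/620 nm).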
D(2) dopamine receptor (Homo sapiens), sequence (P14416 whole entry, looked up): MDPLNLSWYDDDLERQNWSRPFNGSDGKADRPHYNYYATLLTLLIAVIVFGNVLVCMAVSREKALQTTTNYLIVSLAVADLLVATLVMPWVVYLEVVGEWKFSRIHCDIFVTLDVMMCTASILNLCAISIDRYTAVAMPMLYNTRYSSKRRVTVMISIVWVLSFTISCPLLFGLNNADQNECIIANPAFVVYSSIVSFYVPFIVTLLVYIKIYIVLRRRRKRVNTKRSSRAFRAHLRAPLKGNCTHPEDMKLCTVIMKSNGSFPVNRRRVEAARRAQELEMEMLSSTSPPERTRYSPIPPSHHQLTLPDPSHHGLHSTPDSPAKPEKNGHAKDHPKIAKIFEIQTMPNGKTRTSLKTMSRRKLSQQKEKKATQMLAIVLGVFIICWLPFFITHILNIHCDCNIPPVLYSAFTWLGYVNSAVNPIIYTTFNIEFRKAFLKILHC

The target is the same in experiment [12]. Briefly: Dopamine D2 receptor (DRD2) small molecule antagonists, cell-based qHTS assay (AID 1963595; active = well fitted inhibition curve with a large enough effect in the signal ratio in the repeat runs, with a control signal flat; the % refers to the signal ratio). The method in brief:
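DRD2-HEK293; 0.1 mM Ro20-1724; cpd 10 min RT; NKH477 200 nM + quinpirole 12 nM, 30 min RT; HTRF cAMP (cAMP-d2/anti-cAMP cryptate), 665/620 nm ratio after 1 h.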

The target of experiment [13] is 5-hydroxytryptamine receptor 2A (Homo sapiens) (UniProt P28223). Put plainly: 5-hydroxytryptamine receptor 2A (HTR2A) small molecule agonists, cell-based qHTS assay (AID 1963587). Note: nearly all actives have a fitted effect of over 30% in size. In outline: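 CHO cells stably expressing human HTR2A, plated 18 h, loaded with calcium dye 1 h at 37 C. Agonist mode: compounds added and intracellular calcium fluorescence recorded kinetically for 2 min at 1 sec intervals.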
5-hydroxytryptamine receptor 2A (Homo sapiens), sequence (P28223 whole entry, looked up): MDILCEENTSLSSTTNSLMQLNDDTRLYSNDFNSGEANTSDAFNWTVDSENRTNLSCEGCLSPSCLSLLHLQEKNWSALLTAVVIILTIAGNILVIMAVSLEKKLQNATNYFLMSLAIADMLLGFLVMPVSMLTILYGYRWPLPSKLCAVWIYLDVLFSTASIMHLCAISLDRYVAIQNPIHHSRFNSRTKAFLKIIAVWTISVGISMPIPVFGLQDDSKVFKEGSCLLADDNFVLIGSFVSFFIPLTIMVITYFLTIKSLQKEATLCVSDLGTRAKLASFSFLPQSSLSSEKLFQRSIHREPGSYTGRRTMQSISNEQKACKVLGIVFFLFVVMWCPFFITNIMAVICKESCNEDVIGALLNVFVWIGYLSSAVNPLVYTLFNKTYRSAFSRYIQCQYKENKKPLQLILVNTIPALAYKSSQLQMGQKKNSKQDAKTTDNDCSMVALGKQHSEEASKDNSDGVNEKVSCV

The target in experiment [14] is Muscarinic acetylcholine receptor M1 (Homo sapiens) (UniProt P11229). Briefly: Cholinergic receptor muscarinic 1 (CHRM1) small molecule antagonists, cell-based qHTS assay (AID 1963588). Note: nearly all actives have a fitted effect of over 40% in size. Note: potency is the fitted concentration of half-maximal effect. In outline:
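Compounds were tested at 15 concentrations in three independent runs. Dye-loaded CHRM1-CHO cells were exposed 5 min at room temperature before stimulation by acetylcholine added at 50nM. Intracellular calcium was read kinetically on FDSS for 3 min.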

The target is the same in experiment [15]. Put plainly: Cholinergic receptor muscarinic 1 (CHRM1) small molecule agonists, cell-based qHTS assay (AID 1963589). Note: nearly all actives have a fitted effect of over 35% in size. Note: potency is the fitted concentration of half-maximal effect. The method in brief:
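Kinetic fluorescence (1 s intervals) of calcium-sensitive dye in human M1 CHO cells after compound addition; cells pre-incubated 18 h at 37 C/5% CO2 and dye-loaded 1 h.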

A short description of experiment [16]: cAMP Responsive Elements (CRE) small molecule agonists, cell-based qHTS assay (AID 1963590). The method in brief:
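Test agents in DMSO were incubated 3 h at 37 C/5% CO2 with CRE-bla HEK 293T cells seeded 18 h earlier; LiveBLAzer B/G FRET substrate was added and read after 2 h at room temperature.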

Experiment [17] in a line: cAMP Responsive Elements (CRE) small molecule antagonists, cell-based qHTS assay (AID 1963591; active = well fitted inhibition curve with a large enough effect in the signal ratio in the repeat runs, not every such curve was filed as active; the % refers to the signal ratio). The method in brief: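 Reporter line CRE-bla HEK 293T in dialyzed-FBS DMEM; cells preincubated 18 h, treated 3 h with compound plus NKH477 (0.25 uM final); LiveBLAzer FRET, 2 h RT.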
The target of experiment [18] is 5-hydroxytryptamine receptor 2A (Homo sapiens) (UniProt P28223). Briefly: 5-hydroxytryptamine receptor 2A (HTR2A) small molecule antagonists, cell-based qHTS assay (AID 1963586). Note: nearly all actives have a fitted effect of over 45% in size. The method in brief: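 CHO cells stably expressing human HTR2A were plated for 18 h at 37 C, then loaded with calcium dye for 1 h. Compounds were preincubated 5 min at room temperature before DOI (4 nM solution) was added. Kinetic fluorescence was read for 3 min.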

Experiment [19] has as its target Beta-2 adrenergic receptor (Homo sapiens) (UniProt P07550). Briefly: Adrenergic beta2 receptor (ADRB2) small molecule agonists, cell-based qHTS assay (AID 1963593).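 Note: CHO cells stably overexpressing human ADRB2.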 In outline:
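CHO cells stably over-expressing ADRB2 were plated overnight at 37C, then dosed with compounds plus a stimulation mix containing 100uM IBMX and 25uM Ro-20-1724 for 0.5hr at room temperature. cAMP was measured by HTRF competition, 1hr.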

KiSS-1 receptor (Homo sapiens), sequence (Q969F8 whole entry, looked up): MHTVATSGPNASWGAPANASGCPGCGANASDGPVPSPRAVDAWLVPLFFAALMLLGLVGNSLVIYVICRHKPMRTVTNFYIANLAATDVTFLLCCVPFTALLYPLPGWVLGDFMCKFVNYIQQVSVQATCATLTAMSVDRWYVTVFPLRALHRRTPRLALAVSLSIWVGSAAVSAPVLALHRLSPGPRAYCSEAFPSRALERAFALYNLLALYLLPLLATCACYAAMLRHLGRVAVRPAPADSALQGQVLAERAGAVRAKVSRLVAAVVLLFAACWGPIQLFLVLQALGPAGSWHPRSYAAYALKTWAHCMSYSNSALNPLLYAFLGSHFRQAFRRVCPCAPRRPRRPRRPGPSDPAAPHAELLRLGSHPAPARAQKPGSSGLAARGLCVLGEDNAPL
Beta-2 adrenergic receptor (Homo sapiens), sequence (P07550 whole entry, looked up): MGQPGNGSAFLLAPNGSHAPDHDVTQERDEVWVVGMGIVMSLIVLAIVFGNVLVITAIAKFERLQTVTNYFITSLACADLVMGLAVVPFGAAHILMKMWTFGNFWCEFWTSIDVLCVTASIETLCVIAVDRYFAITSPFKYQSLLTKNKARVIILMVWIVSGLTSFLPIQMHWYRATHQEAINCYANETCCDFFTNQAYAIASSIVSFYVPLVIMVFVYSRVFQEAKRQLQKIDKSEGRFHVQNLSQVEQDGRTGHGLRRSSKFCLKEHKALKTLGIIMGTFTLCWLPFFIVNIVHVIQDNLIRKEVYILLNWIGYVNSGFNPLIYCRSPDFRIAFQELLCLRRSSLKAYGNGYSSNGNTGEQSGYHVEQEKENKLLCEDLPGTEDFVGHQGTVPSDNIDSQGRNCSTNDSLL
Muscarinic acetylcholine receptor M1 (Homo sapiens), sequence (P11229 whole entry, looked up): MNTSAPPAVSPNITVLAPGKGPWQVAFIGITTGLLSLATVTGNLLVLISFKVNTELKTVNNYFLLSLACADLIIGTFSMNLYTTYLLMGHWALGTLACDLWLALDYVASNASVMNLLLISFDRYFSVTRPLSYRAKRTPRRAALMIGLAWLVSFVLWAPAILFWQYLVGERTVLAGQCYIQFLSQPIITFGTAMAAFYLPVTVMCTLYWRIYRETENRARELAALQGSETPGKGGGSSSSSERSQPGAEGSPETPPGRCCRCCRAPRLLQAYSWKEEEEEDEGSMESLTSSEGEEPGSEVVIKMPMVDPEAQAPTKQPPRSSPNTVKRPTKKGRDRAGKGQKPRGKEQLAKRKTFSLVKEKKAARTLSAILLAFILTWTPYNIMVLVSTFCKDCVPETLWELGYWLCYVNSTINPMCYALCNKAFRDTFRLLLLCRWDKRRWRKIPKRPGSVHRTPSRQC
Gonadotropin-releasing hormone receptor (Homo sapiens), sequence (P30968 whole entry, looked up): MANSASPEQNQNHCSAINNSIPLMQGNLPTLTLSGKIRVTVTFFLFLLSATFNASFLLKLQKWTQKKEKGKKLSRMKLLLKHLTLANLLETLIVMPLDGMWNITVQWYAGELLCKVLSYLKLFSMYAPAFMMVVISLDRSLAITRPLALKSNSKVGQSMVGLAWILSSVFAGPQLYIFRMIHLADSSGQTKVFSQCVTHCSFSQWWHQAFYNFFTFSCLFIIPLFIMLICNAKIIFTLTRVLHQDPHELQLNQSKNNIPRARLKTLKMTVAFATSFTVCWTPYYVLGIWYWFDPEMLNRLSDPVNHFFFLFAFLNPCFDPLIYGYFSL

Turning to `COC(=O)[C@H]1[C@H]2C[C@@H]3c4[nH]c5cc(OC)ccc5c4CCN3C[C@H]2C[C@@H](OC(=O)c2cc(OC)c(OC)c(OC)c2)[C@@H]1OC`, the Potency in experiment [1] is 48.5 µM (active) and inactive; in [10], 54.4 µM (active) and 19.9 µM (active) and inactive. Also, the Potency result in [2], in experiment [3], in experiment [4], in [5], in [6] and in experiment [7] was “inactive” in each case. Moreover, the Potency result in experiment [8], in experiment [9], in [11] and in [12] was “inactive” throughout.

Turning to `CCCCCC(N)=O`, the Potency result in [1], in experiment [2], in [3], in [4], in [5] and in experiment [7] was “inactive” in each case. In addition, the Potency entry in experiment [8], in [9], in experiment [13], in experiment [14], in [15] and in experiment [16] was “inactive” in each case. Besides, the Potency result in [17], in [10], in experiment [11] and in [12] was “inactive” each time.

Turning to `CCOC(=O)C(C#N)=C(c1ccccc1)c1ccccc1`, the Potency result in [1], in experiment [2], in experiment [3], in [4], in [5] and in [6] was “inactive” each time. In addition, the Potency result in experiment [7], in experiment [8], in experiment [9], in experiment [18], in experiment [13] and in experiment [14] was “inactive” throughout. The Potency entry in experiment [15], in experiment [16], in [10], in experiment [19] and in experiment [11] was “inactive” each time.

With `C=C(C)C(N)=O`, the Potency entry in [1], in experiment [2], in [3], in experiment [4], in experiment [5] and in experiment [6] was “inactive” in each case. In addition, the Potency result in experiment [7], in experiment [8], in [9], in experiment [18], in [13] and in [15] was “inactive” throughout. Moreover, the Potency entry in experiment [16], in experiment [17], in experiment [10], in [19], in experiment [11] and in [12] was “inactive” in each case. Further, in [14], the Potency was 847 nM (active) and inactive.

In the case of `CC(=O)C(=O)O`, the Potency entry in experiment [1], in [2], in [3], in experiment [4], in [5] and in [6] was “inactive” each time. The Potency entry in experiment [7], in experiment [8], in experiment [9], in experiment [18], in experiment [13] and in experiment [14] was “inactive” throughout. In addition, the Potency result in [15], in experiment [16], in [17], in [10], in [19] and in experiment [11] was “inactive” throughout. For the same compound, the Potency entry in experiment [12] was “inactive”.

`COC(=O)CC(=O)OC`: the Potency result in [1], in experiment [2], in experiment [3], in experiment [4], in [5] and in experiment [6] was “inactive” each time. For the same compound, the Potency entry in experiment [7], in experiment [8], in experiment [9], in experiment [18], in experiment [13] and in [14] was “inactive” throughout. Besides, the Potency entry in [16], in [17], in experiment [10], in experiment [19], in experiment [11] and in experiment [12] was “inactive” in each case. In addition, the Potency in [15] was 20.3 µM (active) and inactive.

In the case of `CCNC(=S)NCC`, the Potency result in experiment [1], in experiment [2], in experiment [3], in experiment [4], in experiment [5] and in experiment [6] was “inactive” in each case. The Potency result in experiment [7], in experiment [8], in experiment [9], in [18], in [13] and in [14] was “inactive” throughout. For the same compound, the Potency result in experiment [15], in experiment [16], in [17], in [10], in [11] and in experiment [12] was “inactive” throughout.
